# Test results reported in PubChem BioAssay (NCI).
# About 79,000 compounds went through this panel and 15% of them were active in at least one assay; those are over-represented in the sample as a whole. A number with no mark means an inactive call. Activity calls are given as the source filed them. Rule as the data show it: active = growth inhibition above about 70%; inactive = the rest.
# Experiments:
# [1] = NCI Yeast Anticancer Drug Screen. Data for the rad50 strain (AID 155);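 also: 0% = growth of vehicle-only cultures of the same strain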; conditions: S. cerevisiae rad50 strain growth inhibition, stronger effect = higher value
# Summary of the method: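 Cells are treated with compound, grown, and their growth is then scored against vehicle-only cultures of the same repair-deficient yeast strain.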
# [2] = NCI Yeast Anticancer Drug Screen. Data for the mec2-1 strain (AID 157); conditions: S. cerevisiae mec2-1 strain, stronger effect = higher value
# Summary of the method: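 Each compound was tested on mec2-1 yeast, a strain altered in DNA damage repair or cell cycle control. Growth inhibition is reported relative to vehicle.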
# [3] = NCI Yeast Anticancer Drug Screen. Data for the sgs1 mgt1 strain (AID 161);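 also: 0% = growth of cultures given vehicle only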; conditions: S. cerevisiae sgs1 mgt1 strain, stronger effect = higher value
# Summary of the method: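 Inhibition of yeast growth, normalised to vehicle-treated controls, is reported for a strain bearing genetic alterations in DNA damage repair.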
# [4] = NCI Yeast Anticancer Drug Screen. Data for the cln2 rad14 strain (AID 165);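 also: 0% = growth equal to vehicle treated cultures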; conditions: S. cerevisiae cln2 rad14 strain, stronger effect = higher value
# Summary of the method: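 Test compounds were added to cln2 rad14 yeast cultures; inhibition of growth was then determined by comparison with vehicle treatment.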
# [5] = NCI Yeast Anticancer Drug Screen. Data for the bub3 strain (AID 167); conditions: S. cerevisiae bub3 mutant strain, stronger effect = higher value
# Summary of the method: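 Part of a panel of yeast mutants defective in DNA damage repair or cell cycle regulation. Each strain is grown with compound, and inhibition is calculated relative to solvent-treated cultures.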
# [6] = NCI Yeast Anticancer Drug Screen. Data for the mlh1 rad18 strain (AID 175); conditions: S. cerevisiae mlh1 rad18 strain growth inhibition, stronger effect = higher value
# Summary of the method: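 Inhibition values reflect reduced growth of mutant yeast versus vehicle-treated controls following compound exposure; the mutations affect DNA damage repair.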
# [7] = at 5.0 µM (retest, dose inferred, filed as 0.5)
# [8] = at 50.0 µM (retest, dose inferred, filed as 5.0)
SMILES,"growth inhibition [1, 7]","growth inhibition [1, 8]",growth inhibition ([1]; at 50.0 µM),"growth inhibition [2, 7]","growth inhibition [2, 8]",growth inhibition ([2]; at 50.0 µM),"growth inhibition [3, 7]","growth inhibition [3, 8]",growth inhibition ([3]; at 50.0 µM),"growth inhibition [4, 7]","growth inhibition [4, 8]",growth inhibition ([4]; at 50.0 µM),"growth inhibition [5, 7]","growth inhibition [5, 8]",growth inhibition ([5]; at 50.0 µM),"growth inhibition [6, 7]","growth inhibition [6, 8]",growth inhibition ([6]; at 50.0 µM)
C[n+]1c(-c2cccc(OCCOCCOc3cccc(-c4c5cc(N)ccc5c5ccc(N)cc5[n+]4C)c3)c2)c2cc(N)ccc2c2ccc(N)cc21,36%,96% (active),85.5% (active),6%,95% (active),82.7% (active),25%,97% (active),81.3% (active),10%,59%,62.9%,22%,94% (active),78.8% (active),35%,95% (active),86.5% (active)
COc1ccc(-n2c(=O)c3[nH]c(=S)[nH]c3n(-c3ccc(OC)cc3)c2=S)cc1,21%,25%,25.5%,1%,16%,44%,7%,23%,-47.7%,3%,25%,-1%,-44%,13%,-41.8%,14%,19%,-29.9%
COC(=O)c1cc(C)c2sc3ccccc3c2c1C,-13%,29%,73.1% (active),-8%,23%,5.3%,-7%,51%,75.2% (active),-8%,16%,-24.1%,-21%,21%,31.4%,-3%,38%,61.5%
N#CSCCSC#N,5%,95% (active),76% (active),-1%,93% (active),82.5% (active),4%,91% (active),87.2% (active),6%,86% (active),40.3%,9%,96% (active),81.8% (active),3%,95% (active),83.7% (active)
CC(=O)OC1CCC23COC(CC(C)C2C)C3(Br)C1 (centres undefined),-5%,12%,-19.5%,13%,8%,4.2%,2%,8%,1.4%,-2%,-5%,52.3%,6%,1%,-4.55%,3%,-4%,1.7%
CC(C)(C)CC(C)(C)c1ccc(OCCSC(=N)N)cc1,95% (active),100% (active),99.3% (active),99% (active),100% (active),99.6% (active),75% (active),99% (active),99.2% (active),99% (active),99% (active),98.6% (active),99% (active),100% (active),99.4% (active),99% (active),99% (active),99.2% (active)
N=C(N)SC1c2ccccc2-c2cc([N+](=O)[O-])ccc21 (centres undefined),29%,98% (active),97.7% (active),13%,98% (active),98.1% (active),22%,98% (active),98.6% (active),14%,98% (active),97.8% (active),11%,99% (active),98% (active),17%,99% (active),98.5% (active)
CC(C(=O)O)c1cn(Cc2ccccc2)c2ccccc12 (centres undefined),-2%,61%,4.65%,6%,58%,43.2%,-28%,36%,31.4%,6%,85% (active),-8.85%,21%,80% (active),-43.8%,6%,34%,38.9%
Nc1cc2c(c[n+](CCCCCCCCCC[n+]3cc4c5ccccc5c(N)cc4c4ccccc43)c3ccccc23)c2ccccc12,20%,94% (active),88% (active),36%,96% (active),91.8% (active),56%,95% (active),85% (active),16%,92% (active),87.8% (active),58%,95% (active),81% (active),63%,95% (active),83.6% (active)
OCC(O)C(OC1OC(CO)C(O)C(O)C1O)C(O)C(/C=N/Nc1ccc(Br)cc1)=N/Nc1ccc(Br)cc1 (centres undefined),-3%,98% (active),99.3% (active),-11%,98% (active),98.5% (active),2%,99% (active),98.5% (active),-41%,99% (active),98.9% (active),23%,99% (active),97.9% (active),13%,98% (active),98.5% (active)
N#CCC1CC(=O)c2[nH]c3ccccc3c2C1 (centres undefined),-157%,-137%,8.85%,-49%,-54%,7.7%,-64%,-63%,10%,-54%,-74%,28%,-62%,-70%,-15.9%,-123%,-121%,10.4%
NC(CCCNc1nc(O)cc(=O)[nH]1)C(=O)O (centres undefined),-166%,-176%,18.2%,-51%,-54%,13.4%,-66%,-68%,7.3%,-63%,-80%,66%,-68%,-73%,0.7%,-127%,-125%,-5%
COC(=O)C(C#N)=C(SC)SC,7%,99% (active),99.3% (active),4%,99% (active),98.2% (active),17%,99% (active),99.5% (active),-3%,98% (active),95.2% (active),1%,99% (active),98.9% (active),41%,99% (active),99.1% (active)
CCCCCCCCC(=O)NCCN(CCN)C(=O)CCCCCCCC,-82%,97% (active),90.2% (active),-43%,98% (active),93.1% (active),-33%,97% (active),91.7% (active),-24%,98% (active),89.9% (active),-47%,97% (active),90.1% (active),-68%,97% (active),90% (active)
Cc1nc(-n2nc(-c3ccccc3)cc2-c2ccccc2)sc1C(/C=C\c1ccc([N+](=O)[O-])cc1)=N/NC(=S)NN,4%,87% (active),61.3%,3%,86% (active),37.1%,11%,91% (active),80.7% (active),0%,67%,10.8%,25%,88% (active),65.7%,-2%,80% (active),64.8%
COc1ccc(C2SCC(=O)N2c2nncs2)cc1 (centres undefined),-1%,5%,50.1%,-3%,1%,3.55%,-1%,3%,9.5%,2%,7%,-8.95%,4%,12%,21.7%,2%,5%,13.8%
O=C1c2ccccc2C(=O)c2sc(Nc3ccc(Cl)cc3)nc21,79% (active),97% (active),90.5% (active),84% (active),99% (active),92.9% (active),97% (active),99% (active),93.8% (active),58%,98% (active),88.8% (active),98% (active),99% (active),91.6% (active),85% (active),98% (active),91.2% (active)
Nc1nc(-c2ccccc2)c(-c2ccccc2)c(-c2nc(N)nc(-c3ccccc3)c2-c2ccccc2)n1,7%,-3%,-4%,6%,16%,-6%,-1%,0%,-16.9%,21%,12%,2.45%,-1%,-9%,-17.1%,-12%,-16%,7.8%
